Among the data in PubChem BioAssay (NCI) are growth inhibition values, retold here.

SMILES strings stand for the structures. This is part of a sample that, as a whole, favours compounds with a hit. Of some 79,000 tested, about 15% had one in any assay. A number with no mark means an inactive call. Activity calls are given as the source filed them. Rule as the data show it: active = growth inhibition above about 70%; inactive = the rest.

The nature of test [1]: NCI Yeast Anticancer Drug Screen. Data for the rad50 strain (AID 155).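 Also: 0% = growth of vehicle-only cultures of the same strain.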 The conditions noted are these: S. cerevisiae rad50 strain growth inhibition, hits give high values. The procedure, abridged: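 Genetically altered yeast (DNA repair pathway); compound treatment; growth inhibition vs vehicle ctrl.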
The nature of test [2]: NCI Yeast Anticancer Drug Screen. Data for the mec2-1 strain (AID 157). The conditions noted are these: S. cerevisiae mec2-1 strain, hits give high values. Summed up:
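Strain: mec2-1 (DNA repair/cell cycle alteration). Compound exposure, then growth measured; inhibition expressed relative to vehicle.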

The nature of test [3]: NCI Yeast Anticancer Drug Screen. Data for the sgs1 mgt1 strain (AID 161).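 Also: 0% = growth of cultures given vehicle only.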 The conditions noted are these: S. cerevisiae sgs1 mgt1 strain, hits give high values. Summed up: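 Mutant yeast exposed to compound; growth scored against vehicle-only wells.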
Test [4] in a line: NCI Yeast Anticancer Drug Screen. Data for the cln2 rad14 strain (AID 165).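 Also: 0% = growth equal to vehicle treated cultures.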 The conditions noted are these: S. cerevisiae cln2 rad14 strain, hits give high values. Summed up: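 Compounds are applied to the cln2 rad14 yeast strain, and growth is then compared with that of vehicle-treated cultures to give inhibition.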
Test [5] in a line: NCI Yeast Anticancer Drug Screen. Data for the bub3 strain (AID 167). The conditions noted are these: S. cerevisiae bub3 mutant strain, hits give high values. The procedure, abridged: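 Yeast carrying a defined mutation is treated with each compound, and growth is compared with that of vehicle-exposed cells to give inhibition.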
Test [6] can be described thus: NCI Yeast Anticancer Drug Screen. Data for the mlh1 rad18 strain (AID 175). The conditions noted are these: S. cerevisiae mlh1 rad18 strain growth inhibition, hits give high values. The procedure, abridged:
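Read-out is yeast growth inhibition, calculated against vehicle-only controls. The compound was applied to a strain engineered with DNA damage repair alterations.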

Setting [7] is: at 5.0 µM (retest, dose inferred, filed as 0.5).
Where [8] appears, read: at 50.0 µM (retest, dose inferred, filed as 5.0).

For the compound `NC(=O)N/N=C/c1ccc(Cl)s1`, the growth inhibition in test [1] (setting [7]) was 4%; in test [1] (setting [8]) it was 42%; in test [1] (at 50.0 µM), 94.4% (active); in test [2] (setting [7]), 4%; in test [2] (setting [8]) it was 21%; in test [2] (at 50.0 µM), 59%. Also, the growth inhibition was 2% in test [3] (setting [7]); 31% in test [3] (setting [8]); 88.8% (active) in test [3] (at 50.0 µM); -1% in test [4] (setting [7]); 10% in test [4] (setting [8]); 52.5% in test [4] (at 50.0 µM). Besides, the growth inhibition in test [5] (setting [7]) is 3%; in test [5] (setting [8]), 35%; in test [5] (at 50.0 µM) it was 82.5% (active); in test [6] (setting [7]) it was 1%; in test [6] (setting [8]), 31%; in test [6] (at 50.0 µM), 89.2% (active).

Take `CCCN(CCC)c1ccc(/C=C/c2ccnc3ccccc23)cc1`: the growth inhibition in test [1] (setting [7]) is 9%; in test [1] (setting [8]) it was 74% (active); in test [1] (at 50.0 µM), 91.2% (active); in test [2] (setting [7]), -10%; in test [2] (setting [8]), 88% (active); in test [2] (at 50.0 µM) it was 92% (active). For the same compound, the growth inhibition in test [3] (setting [7]) is -4%; in test [3] (setting [8]), 82% (active); in test [3] (at 50.0 µM), 92.7% (active); in test [4] (setting [7]), -18%; in test [4] (setting [8]) it was 60%; in test [4] (at 50.0 µM) it was 58%. The growth inhibition in test [5] (setting [7]) is -12%; in test [5] (setting [8]), 88% (active); in test [5] (at 50.0 µM), 92% (active); in test [6] (setting [7]), -7%; in test [6] (setting [8]) it was 86% (active); in test [6] (at 50.0 µM) it was 89.7% (active).

For the compound `COC1=C(OC)C(=O)C(SCc2ccco2)=CC1=O`, the growth inhibition in test [1] (setting [7]) was 37%; in test [1] (setting [8]), 98% (active); in test [1] (at 50.0 µM) it was 50.6%; in test [2] (setting [7]), 29%; in test [2] (setting [8]), 99% (active); in test [2] (at 50.0 µM), 73.3% (active). Further, the growth inhibition is 53% in test [3] (setting [7]); 99% (active) in test [3] (setting [8]); 77.3% (active) in test [3] (at 50.0 µM); 51% in test [4] (setting [7]); 90% (active) in test [4] (setting [8]); 36.9% in test [4] (at 50.0 µM). The growth inhibition is 56% in test [5] (setting [7]); 99% (active) in test [5] (setting [8]); 62.1% in test [5] (at 50.0 µM); 28% in test [6] (setting [7]); 77% (active) in test [6] (setting [8]); 65% in test [6] (at 50.0 µM).

`Nc1cc(Cl)c(I)cc1Cl`: the growth inhibition in test [1] (setting [7]) is 7%; in test [1] (setting [8]), 98% (active); in test [1] (at 50.0 µM) it was 74.5% (active); in test [2] (setting [7]), -15%; in test [2] (setting [8]) it was 99% (active); in test [2] (at 50.0 µM), 15.8%. The growth inhibition in test [3] (setting [7]) is -1%; in test [3] (setting [8]), 100% (active); in test [3] (at 50.0 µM) it was 50.1%; in test [4] (setting [7]) it was -7%; in test [4] (setting [8]) it was 97% (active); in test [4] (at 50.0 µM) it was 32.3%. For the same compound, the growth inhibition in test [5] (setting [7]) is -8%; in test [5] (setting [8]), 99% (active); in test [5] (at 50.0 µM), 69.2%; in test [6] (setting [7]), 34%; in test [6] (setting [8]), 99% (active); in test [6] (at 50.0 µM) it was 86.8% (active).

Consider `COc1ccc2oc(-c3ccc(OC)c(OC)c3OC)cc(=O)c2c1`, for which the growth inhibition in test [1] (setting [7]) is -34%; in test [1] (setting [8]), -26%; in test [1] (at 50.0 µM), 15.7%; in test [2] (setting [7]), -47%; in test [2] (setting [8]) it was -12%; in test [2] (at 50.0 µM) it was 22%. Moreover, the growth inhibition in test [3] (setting [7]) is -11%; in test [3] (setting [8]), 50%; in test [3] (at 50.0 µM) it was 70% (active); in test [4] (setting [7]), -14%; in test [4] (setting [8]), 9%; in test [4] (at 50.0 µM), -4.55%. Also, the growth inhibition in test [5] (setting [7]) was -15%; in test [5] (setting [8]), 48%; in test [5] (at 50.0 µM) it was 51.2%; in test [6] (setting [7]), -39%; in test [6] (setting [8]), -7%; in test [6] (at 50.0 µM), 4.8%.

As to `COc1ccc(N=C2C(=S)N(c3ccc(OC)cc3)/C(=N/S(=O)(=O)c3ccccc3)N2c2ccccc2)cc1`, the growth inhibition was 10% in test [1] (setting [7]); 18% in test [1] (setting [8]); 8.6% in test [1] (at 50.0 µM); 9% in test [2] (setting [7]); 23% in test [2] (setting [8]); -4.1% in test [2] (at 50.0 µM). Also, the growth inhibition in test [3] (setting [7]) was -23%; in test [3] (setting [8]), 0%; in test [3] (at 50.0 µM), 5.7%; in test [4] (setting [7]) it was -11%; in test [4] (setting [8]) it was 3%; in test [4] (at 50.0 µM) it was 11.2%. For the same compound, the growth inhibition is -13% in test [5] (setting [7]); 11% in test [5] (setting [8]); 1.65% in test [5] (at 50.0 µM); 14% in test [6] (setting [7]); 16% in test [6] (setting [8]); 14% in test [6] (at 50.0 µM).

`CC1(C)OC2C(COC(c3ccccc3)(c3ccccc3)c3ccccc3)OC(n3cnc4c(N)ncnc43)C2O1` (stereo not given): the growth inhibition in test [1] (setting [7]) is -1%; in test [1] (setting [8]), 80% (active); in test [1] (at 50.0 µM) it was 64.9%; in test [2] (setting [7]) it was 19%; in test [2] (setting [8]), 99% (active); in test [2] (at 50.0 µM) it was 56.8%. Besides, the growth inhibition was 11% in test [3] (setting [7]); 92% (active) in test [3] (setting [8]); 18.6% in test [3] (at 50.0 µM); -4% in test [4] (setting [7]); 89% (active) in test [4] (setting [8]); 72.5% (active) in test [4] (at 50.0 µM). Moreover, the growth inhibition is -2% in test [5] (setting [7]); 92% (active) in test [5] (setting [8]); 48.2% in test [5] (at 50.0 µM); 32% in test [6] (setting [7]); 95% (active) in test [6] (setting [8]); 58.5% in test [6] (at 50.0 µM).

For `CCCCCCCCCCCCCCC(C(=O)O)S(=O)(=O)O` (stereo not given), the growth inhibition in test [1] (setting [7]) was 0%; in test [1] (setting [8]), 85% (active); in test [1] (at 50.0 µM) it was 98.9% (active); in test [2] (setting [7]), -1%; in test [2] (setting [8]) it was 58%; in test [2] (at 50.0 µM), 99.7% (active). Further, the growth inhibition is -3% in test [3] (setting [7]); 69% in test [3] (setting [8]); 87% (active) in test [3] (at 50.0 µM); -2% in test [4] (setting [7]); 70% (active) in test [4] (setting [8]); 95.7% (active) in test [4] (at 50.0 µM). The growth inhibition in test [5] (setting [7]) is -4%; in test [5] (setting [8]), 66%; in test [5] (at 50.0 µM), 99.6% (active); in test [6] (setting [7]), 0%; in test [6] (setting [8]) it was 83% (active); in test [6] (at 50.0 µM) it was 99.6% (active).

As to `Nc1ccc(Cl)c2cccnc12`, the growth inhibition in test [1] (setting [7]) was 11%; in test [1] (setting [8]) it was 92% (active); in test [1] (at 50.0 µM), 97.5% (active); in test [2] (setting [7]), 4%; in test [2] (setting [8]) it was 94% (active); in test [2] (at 50.0 µM), 35.5%. For the same compound, the growth inhibition in test [3] (setting [7]) is 5%; in test [3] (setting [8]), 89% (active); in test [3] (at 50.0 µM), 86.7% (active); in test [4] (setting [7]) it was 0%; in test [4] (setting [8]), 46%; in test [4] (at 50.0 µM), 87.2% (active). Besides, the growth inhibition in test [5] (setting [7]) is 0%; in test [5] (setting [8]), 90% (active); in test [5] (at 50.0 µM), 15.2%; in test [6] (setting [7]) it was 7%; in test [6] (setting [8]), 94% (active); in test [6] (at 50.0 µM) it was 91.9% (active).

For the compound `OC(CCN1CCCCC1)(Cc1ccccc1)c1cccc(Cl)c1` (stereo not given), the growth inhibition in test [1] (setting [7]) was 8%; in test [1] (setting [8]) it was 46%; in test [1] (at 50.0 µM) it was 58.1%; in test [2] (setting [7]), 4%; in test [2] (setting [8]) it was 40%; in test [2] (at 50.0 µM), 26.6%. Besides, the growth inhibition in test [3] (setting [7]) is 28%; in test [3] (setting [8]), 78% (active); in test [3] (at 50.0 µM), 73.1% (active); in test [4] (setting [7]), 17%; in test [4] (setting [8]), 52%; in test [4] (at 50.0 µM) it was 77.8% (active). In addition, the growth inhibition in test [5] (setting [7]) is 15%; in test [5] (setting [8]), 62%; in test [5] (at 50.0 µM), 50.9%; in test [6] (setting [7]), 17%; in test [6] (setting [8]), 64%; in test [6] (at 50.0 µM), 60.3%.
